Hits are enriched below; roughly 5.7% of the tested compounds scored in any of these assays.
RORgamma inh: blocks mouse ROR gamma transcriptional activity; Drosophila S2 Gal4-RORgamma UAS-luciferase reporter, 20 h; Potency, µM (highest dose often 53.6 µM), for the others: at the top dose activity change, negative = inhibition, most hits filed as inhibitors; 310,000 tested, 5.4% active; P51450; further: nearly all actives have a fitted effect of over 60% in size
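Stable Schneider cell line, Gal4 DNA-binding domain fused to ROR gamma, UAS-luciferase. Cmpd 1 hr RT → CuSO4 700 uM final → 20 hr RT → luciferase reagent 10 min → luminescence.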
Gal4-VP16 FLuc: Gal4-VP16 reporter inhibition counter-screen; Drosophila S2 Gal4-VP16 UAS-luciferase, luminescence, 20 h; Potency, µM (highest dose often 53.6 µM), inactives show top-dose activity, negative = inhibition, most hits filed as inhibitors; 310,000 tested, 3.5% active;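 further: Gal4-VP16 expression switched on by copper sulfate through the metallothionein promoter; nearly all actives have a fitted effect of over 50% in size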
B2AR arrestin: agonists driving beta-arrestin recruitment to human beta2-adrenergic receptor; Potency, µM (titrated, usually from 46.1 µM), without a hit: at the top dose activation, actives largely listed as activators; beta-arrestin recruitment to beta2AR, cell-based reporter; 330,000 tested, 0.02% active; P07550;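 further: 0% = DMSO controls and full agonism = EC100 isoproterenol or metaproterenol; nearly all actives have a fitted effect of over 65% in size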
NPSR antag: blocks cAMP signaling of the human neuropeptide S receptor | Q6W5P4 | CHO-NPSR cells, cAMP TR-FRET, antagonist mode | Potency, µM (highest dose often 38.3 µM), inactives show at the highest dose activity change, negative = inhibition, actives largely listed as inhibitors | 220,000 tested, 1% active | AID 1461; further: nearly all actives have a fitted effect of over 50% in size
Target sequence (Q6W5P4 whole entry, looked up): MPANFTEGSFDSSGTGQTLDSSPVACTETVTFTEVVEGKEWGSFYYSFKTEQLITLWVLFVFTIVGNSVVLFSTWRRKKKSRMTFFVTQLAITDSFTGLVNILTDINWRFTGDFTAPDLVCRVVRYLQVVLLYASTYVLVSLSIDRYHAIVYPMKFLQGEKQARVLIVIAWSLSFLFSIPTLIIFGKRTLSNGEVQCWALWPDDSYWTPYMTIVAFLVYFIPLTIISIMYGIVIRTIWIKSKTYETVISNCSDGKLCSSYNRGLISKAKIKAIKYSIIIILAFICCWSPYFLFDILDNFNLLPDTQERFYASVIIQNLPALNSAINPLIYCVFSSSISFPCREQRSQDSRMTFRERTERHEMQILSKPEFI
Active calls of the source: *; [ ] = dose if it differs, or a comment. The call rests on the fitted dose curve; in most records, active means well fitted curve in the direction sought with a large enough effect; inconclusive means small, poorly fitted or top-dose-only effect, or another doubt; inactive means no such curve, though single readings can be large; an effect the other way counts as inactive or inconclusive. Unless noted, on the % scale 0 is the no-effect control and ±100 the full control effect; potency means the concentration at half of the fitted maximal effect.

Screening CCn1c(NCc2ccc(OC)cc2)nc2ccccc21 returned RORgamma inh 0.5%, Gal4-VP16 FLuc 6.8% and B2AR arrestin 1.7%.
O=c1[nH]c2ccc(Cl)cc2c(=O)n1Cc1ccco1 was read as RORgamma inh inconclusive, Gal4-VP16 FLuc inconclusive, B2AR arrestin 0.2% and NPSR antag -11.5%[46.1 µM].
For Cc1cc(Cl)ccc1OCC(=O)NC(=S)Nc1ccccc1N1CCOCC1 the results were RORgamma inh 4.47µM*, Gal4-VP16 FLuc inconclusive, B2AR arrestin -0.4% and NPSR antag -2.9%.
COc1ccc(CNC(=S)NCc2ccc(F)cc2)cc1 was read as RORgamma inh 11.2µM*, Gal4-VP16 FLuc inconclusive and B2AR arrestin 0.0%.
`O=C(Nc1nccs1)c1sc2ccccc2c1Cl` gave RORgamma inh 2.24µM*, Gal4-VP16 FLuc 5.01µM*, B2AR arrestin -0.2% and NPSR antag -0.5%[46.1 µM].
`CC1=NN(C(N)=S)C(=O)C1N=Nc1cccc(Cl)c1C` (stereo not given) gave RORgamma inh 0.355µM*, Gal4-VP16 FLuc 1µM* and B2AR arrestin 8.7%.
`C(=N\Nc1nc(-c2ccccc2)cs1)/c1ccco1` gave RORgamma inh inconclusive, Gal4-VP16 FLuc inconclusive, B2AR arrestin -0.3% and NPSR antag -14.7%.
For Cc1cnn(C(=S)NCc2ccc(Cl)cc2)c1 the results were RORgamma inh 6.31µM*, Gal4-VP16 FLuc 7.08µM*, B2AR arrestin -0.5% and NPSR antag -3.0%[46.1 µM].
`Cc1ccc2cccc(NC(=S)NC(=O)c3ccn(C)n3)c2n1` gave RORgamma inh 5.01µM*, Gal4-VP16 FLuc 5.62µM*, B2AR arrestin 0.0% and NPSR antag -13.0%[46.1 µM].
`O=C1c2sc3nc4n(c(=O)c3c2CCC1Br)CCCCC4` (stereo not given) gave RORgamma inh 10µM*, Gal4-VP16 FLuc 20µM*, B2AR arrestin 0.0% and NPSR antag -10.3%[46.1 µM].
COC(=O)c1sccc1NC(=O)Nc1ccc(F)cc1 was read as RORgamma inh inconclusive, Gal4-VP16 FLuc 23.7% and B2AR arrestin -0.1%.
CSc1ccc(-c2nc(CSCC(=O)NC3CC3)c(C)o2)cc1 was read as RORgamma inh 8.91µM*, Gal4-VP16 FLuc inconclusive and B2AR arrestin 0.0%.
For CCCNC(=O)OC[C@@H]1O[C@H](CCO/N=C2\c3cc(OC)ccc3O[C@H](c3cccc(OC)c3)[C@H]2O)C=C[C@@H]1Oc1ccc(OC)cc1 the results were RORgamma inh 21.5%[10 µM] and Gal4-VP16 FLuc -5.8%[10 µM].
CC(C)(C)c1nnc(N/N=C/c2ccccc2O)n(N)c1=O was read as RORgamma inh 10µM*, Gal4-VP16 FLuc 11.2µM*, B2AR arrestin 0.3% and NPSR antag 13.6%.
`CCc1ccc2oc(-c3cc(N)ccc3O)nc2c1` gave RORgamma inh 2.51µM*, Gal4-VP16 FLuc 3.98µM*, B2AR arrestin 0.1% and NPSR antag -11.9%[46.1 µM].
`COc1ccc(CN(N=O)C2CC(=O)N(c3ccc(OC)cc3)C2=O)cc1` (stereo not given) gave RORgamma inh inconclusive, Gal4-VP16 FLuc 14.1µM*, B2AR arrestin -0.5% and NPSR antag -16.6%.
For CC(C)C[C@H](NC(=O)c1[nH]cnc1C(=O)N[C@@H](C)C(=O)OCc1ccccc1)C(=O)OC(C)(C)C the results were RORgamma inh 7.08µM*, Gal4-VP16 FLuc 15.8µM* and B2AR arrestin -1.1%.
Screening Fc1ccc(-c2nc(-c3cccs3)[nH]c2-c2ccc(F)cc2)cc1 returned RORgamma inh -25.8%, Gal4-VP16 FLuc -16.9%, B2AR arrestin 11.5% and NPSR antag -55.2%.
Cc1c(C(=O)N/N=C/C(C)C)[nH]c2c([N+](=O)[O-])cccc12 was read as RORgamma inh 2.24µM*, Gal4-VP16 FLuc -22.5%, B2AR arrestin -1.1% and NPSR antag -14.6%.
Screening CSCC[C@H](NC(=O)[C@H](CC(C)C)NC(=O)CNC(=O)[C@H](Cc1ccccc1)N(C)C(=O)[C@H](Cc1ccccc1)NC(=O)[C@H](CC(=O)O)NC(=O)[C@@H](N)CC(=O)O)C(N)=O returned RORgamma inh 11.1% and Gal4-VP16 FLuc 1.2%.
Screening COC(=O)c1ccc(C(NC(=O)c2ccco2)[C@]2(C)C[C@H]2C2CCCCC2)cc1 (stereo not given in full) returned RORgamma inh 14.1% and Gal4-VP16 FLuc 11.6%.
For COc1c(Br)cc(Br)cc1/C=N/NC(=O)c1cccnc1 the results were RORgamma inh inconclusive, Gal4-VP16 FLuc inconclusive and B2AR arrestin -0.5%.
Screening COCc1nnc(NC(=O)c2ccc(S(=O)(=O)N3CCOCC3)cc2)o1 returned RORgamma inh 11.2µM*, Gal4-VP16 FLuc 20µM* and B2AR arrestin 0.2%.
`CC(C)CO/N=C1/[C@H]2O[C@@H]2[C@@H](O)[C@H]2[C@H]1CCn1c(=O)n(-c3ccccc3)c(=O)n12` gave RORgamma inh 0.0%[10 µM] and Gal4-VP16 FLuc 2.9%[10 µM].
`CCc1nc(SCC(=O)O)c2c3c(sc2n1)COC(C)(C)C3` gave RORgamma inh 28.9%, Gal4-VP16 FLuc 0.8% and B2AR arrestin 0.3%.
CC(c1nc2ccccc2n1Cc1ccccc1)N1CCCCC1 (stereo not given) was read as RORgamma inh 14.1µM*, Gal4-VP16 FLuc inconclusive and B2AR arrestin -0.3%.
Cc1cccc2cc(CN(CC3CCCO3)C(=O)NC3CCCCC3)c(=O)[nH]c12 (stereo not given) was read as RORgamma inh 15.8%, Gal4-VP16 FLuc -5.7%, B2AR arrestin 0.1% and NPSR antag -14.2%[46.1 µM].
For CCOc1ccccc1NC(=O)NNC(=O)CCc1ccc(OC)cc1 the results were RORgamma inh -20.7%, Gal4-VP16 FLuc 10.7% and B2AR arrestin -0.1%.
`COc1oc(=O)c2cc(N)ccc2c1Cl` gave RORgamma inh 7.94µM* and Gal4-VP16 FLuc 14.1µM*.
For Cc1cc(C)c(C(N)=O)c(Nc2cccc3ccccc23)n1 the results were RORgamma inh 2.82µM*, Gal4-VP16 FLuc inconclusive, B2AR arrestin 0.3% and NPSR antag 13.9%[46.1 µM].
For C[C@@H]1CC[C@H]2C(=O)O[C@H](CN=[N+]=[N-])CN2[C@@H]1c1ccc(Br)cc1 the results were RORgamma inh -3.7%[10 µM] and Gal4-VP16 FLuc 4.1%[10 µM].
Cc1cccc(NC(=O)CS(=O)CC(=O)Nc2cnc3ccccc3c2)c1C (stereo not given) was read as RORgamma inh -0.4%, Gal4-VP16 FLuc 6.8% and B2AR arrestin -0.2%.
Fc1cccc(/C=N/n2c(C3CCCCC3)n[nH]c2=S)c1 was read as RORgamma inh 3.98µM*, Gal4-VP16 FLuc 8.91µM* and B2AR arrestin 0.2%.
Cc1ccc(NC(=O)CN(C)S(=O)(=O)c2cccs2)cc1C was read as RORgamma inh inconclusive, Gal4-VP16 FLuc 7.94µM*, B2AR arrestin 0.5% and NPSR antag 16.2%[46.1 µM].
CCC1(C)Cc2nc3[nH]c(=S)n(-c4ccccc4)c(=O)c3cc2CO1 (stereo not given) was read as RORgamma inh 2.82µM*, Gal4-VP16 FLuc inconclusive, B2AR arrestin 5.6% and NPSR antag -24.3%.
For O=C(O)CNC(=O)[C@@H](CS)Cc1ccccc1 the results were RORgamma inh -1.8%[16.9 µM] and Gal4-VP16 FLuc -1.6%[17 µM].
`CCc1nnc(NS(=O)(=O)c2ccc(NC(=O)c3ccc(C#N)cc3)cc2)s1` gave RORgamma inh 1.0%, Gal4-VP16 FLuc 2.9% and B2AR arrestin -0.5%.
COCCn1c(SCC(=O)Nc2ncc(C)s2)nc2sc3c(c2c1=O)CCC3 was read as RORgamma inh -68.6%, Gal4-VP16 FLuc 10µM*, B2AR arrestin 3.7% and NPSR antag -18.7%[46.1 µM].

Screens (PubChem)
